Hits are enriched below; roughly 3.8% of the tested compounds scored in any of these assays.
ATXN2 expr inh: ATXN2 expression inhibition; HEK-293 ATXN2-luciferase reporter, luminescence, 24 h; Potency, µM (top dose mostly 57 µM), most hits filed as inhibitors; 360,000 tested, 0.72% active; AID 1745845; note: nearly all actives have a fitted effect of over 55% in size
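ATXN2-luciferase reporter cells (luciferase flanked by upstream and downstream ATXN2 gene portions) were treated 24 h at 37 °C with compounds at up to 57 uM. SteadyGlo luminescence gave expression; GF-AFC fluorescence gave viability.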
HepG2 tox-1: HepG2 cytotoxicity, counter-screen for TGF-b inhibitors. HepG2 CAGA-GFP viability, ATP luminescence, 18 h. Potency, µM (doses to about 46.1 µM), usual class: cytotoxic. AID 588856. 410,000 tested, 0.76% active
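CellTiter-Glo luminescence gave cytotoxicity after 18 hours at 37 degrees C. The cells were HepG2 CAGA-GFP in 1% FBS DMEM, stimulated with 500 pg/mL TGF-beta after compound addition. %Activity was normalised to no-cell wells (complete cell-killing) and DMSO (no toxicity), and curves were fitted and classified.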
ATXN viability: cell viability loss in ATXN counter-screen. S2 cells (HEK-293 line with an ATXN2-luciferase reporter) viability, CellTiter-Fluor protease fluorescence, 24 h. Potency, µM (doses to about 56.7 µM), usual class: cytotoxic. 400,000 tested, 0.49% active. AID 651635; note: nearly all actives have a fitted effect of over 40% in size
TGFb SMAD3 inh: blocks TGF-b signaling | HepG2 CAGA-GFP TGF-b/SMAD3 reporter, GFP fluorescence, 18 h; TGF-beta stimulated, 500 pg/mL final | Potency, µM (highest dose often 46.1 µM), actives largely listed as inhibitors | 410,000 tested, 1.2% active | AID 588855; note: nearly all actives have a fitted effect of over 65% in size
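HEPG2 CAGA-GFP reporter cells (1000/well, DMEM with 1% FBS) received compounds, then recombinant TGF-beta at 500 pg/mL final for 18 hours at 37 degrees C. Per-cell GFP summed per well was normalised to unstimulated and stimulated DMSO controls before curve fitting.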
HT1080-NT tox: kills 2HG-producing HT-1080-NT fibrosarcoma cells. 360,000 tested, 1.6% active. Potency, µM (highest dose often 46.1 µM), usual class: cytotoxic. HT-1080-NT fibrosarcoma viability, CellTiter-Glo ATP luminescence, 48 h;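 note: NT is the 2HG producing partner of a matched IDH1 knockdown line; nearly all actives have a fitted effect of over 55% in size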
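Toxicity toward the 2HG-producing NT line was scored as %Activity, normalised to DMSO and no-cell wells, from CellTiter-Glo luminescence after 48 hours' treatment.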
HT1080 IDH1KD tx: toxicity to HT-1080 IDH1 knockdown cells (counter line) | AID 686971 | Potency, µM (highest dose often 46.1 µM), most hits filed as cytotoxic | 360,000 tested, 2% active | HT-1080 IDH1 knockdown viability, ATP luminescence, 48 h
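Knockdown cells (IDH1KD HT-1080) received compounds 2 h after plating at 750 cells/well and were kept 48 h at 37 °C in 5% FBS RPMI. A CellTiter-Glo luminescence read gave % activity for curve fitting.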
TGFb confirm: TGF-b pathway inhibition, cherry-pick retest. HepG2 CAGA-GFP TGF-b reporter, GFP fluorescence, 18 h; cells stimulated with TGF-beta, 500 pg/mL. Potency, µM (top dose mostly 46.1 µM), hits mostly inhibitors. AID 720534. shares compounds with TGFb SMAD3 inh. 1,600 tested, 63% active; note: nearly all actives have a fitted effect of over 65% in size
HepG2 tox-2: toxic to HepG2 cells in TGF-b counterscreen | 1,600 tested, 27% active | AID 720535 | shares compounds with TGFb SMAD3 inh | HepG2 CAGA-GFP viability, ATP luminescence, 18 h; cells stimulated with TGF-beta, 500 pg/mL | Potency, µM (doses to about 46.1 µM), most hits filed as inhibitors; note: nearly all actives have a fitted effect of over 70% in size
TGFb CCL64 inh: TGF-b inhibition, CCL64 orthogonal assay. CCL64 CAGA-GFP reporter, TGF-b stimulated, GFP fluorescence, 18 h. shares compounds with TGFb SMAD3 inh. AID 720536. 1,600 tested, 41% active. Potency, µM (series often up to 46.1 µM), hits mostly inhibitors; note: nearly all actives have a fitted effect of over 65% in size
COP TGFb inh: validation of TGF-b inhibitors in HepG2 COP promoter reporter | shares compounds with TGFb SMAD3 inh | HepG2 COP-GFP TGF-b reporter, GFP fluorescence, 18 h; cells stimulated by added recombinant TGF-beta | Potency, µM (doses to about 46.1 µM), hits mostly inhibitors | 1,600 tested, 3% active; note: nearly all actives have a fitted effect of over 70% in size
Each line names hits and unclear results; the compound was inactive in the other large screens (follow-up assays come after a bar, where shown). Calls come from the whole dose curve; as a rule, active = well fitted curve in the direction sought with a large enough effect; inconclusive = small, poorly fitted or top-dose-only effect, or another doubt; inactive = no such curve, though single readings can be large; an effect the other way counts as inactive or inconclusive.

Cc1cccc(NC(=O)C2CCC(CNS(=O)(=O)c3csc(C(N)=O)c3)CC2)c1C (stereo not given)	none (no result: HT1080-NT tox, HT1080 IDH1KD tx)
CC(C)(C)[C@@H]1CCC(=O)N(CC[C@H](Sc2ccccc2)c2ccccc2)CC1	ATXN2 expr inh inconclusive, TGFb SMAD3 inh inconclusive
Cc1cc(C(=O)N/N=C/c2c(C)[nH]n(-c3ccccc3)c2=O)n[nH]1	none
CC1(C(=O)Nc2ccccc2Cc2ccccc2)CCN1Cc1ccccc1Cl (stereo not given)	ATXN2 expr inh inconclusive, TGFb SMAD3 inh 13µM, HT1080-NT tox inconclusive, HT1080 IDH1KD tx inconclusive | TGFb confirm 9.2µM | HepG2 tox-2 inconclusive | TGFb CCL64 inh 16µM | COP TGFb inh inactive
Cc1ccc(NC(=O)CN2CC(C)SC2=NC2CCCCC2)cc1 (stereo not given)	ATXN viability inconclusive, TGFb SMAD3 inh inconclusive, HT1080-NT tox inconclusive | TGFb confirm inconclusive | HepG2 tox-2 inactive | TGFb CCL64 inh inactive | COP TGFb inh inactive
C(=C\c1ccnc2ccccc12)/c1cccnc1	none (no result: ATXN2 expr inh, ATXN viability, HT1080-NT tox, HT1080 IDH1KD tx)
Clc1ccc(-c2csc3ncnc(Cl)c23)cc1	none
Cc1ccc(NC(=O)c2nc[nH]c2C(=O)NCCCNC(=O)c2[nH]cnc2C(=O)Nc2ccc(C)cc2)cc1	TGFb SMAD3 inh inconclusive | TGFb confirm inconclusive | HepG2 tox-2 inconclusive | TGFb CCL64 inh inconclusive | COP TGFb inh inconclusive
Cc1nn2c(NCc3ccccn3)c3c(nc2c1-c1ccccc1)CCC3	ATXN2 expr inh inconclusive, ATXN viability inconclusive, TGFb SMAD3 inh 11µM | TGFb confirm inconclusive | HepG2 tox-2 inconclusive | TGFb CCL64 inh inconclusive | COP TGFb inh inactive
CCCN1CCN(c2ncc3c(n2)CCN(Cc2ccc(OC)c(OC)c2OC)C3)CC1	ATXN viability inconclusive (no result: HT1080-NT tox, HT1080 IDH1KD tx)
CC12CCC(=O)C=C1CCC1C2C(=O)CC2(C)C1CCC2(O)C(=O)CO (stereo not given)	none
COc1cc2c(=O)c(C(=O)c3ccc(C)c(C)c3)cn(Cc3ccccc3F)c2cc1OC	ATXN viability inconclusive, TGFb SMAD3 inh inconclusive (no result: HT1080-NT tox, HT1080 IDH1KD tx)
O=C(Cn1cc(SCc2ccc(F)cc2)c2ccccc21)N1CCCCC1	TGFb SMAD3 inh inconclusive (no result: ATXN2 expr inh, ATXN viability, HT1080-NT tox, HT1080 IDH1KD tx)
COc1ccc(Cc2c(-c3cccc(Br)c3)nc3ccc(Br)cn23)c(C)c1	TGFb SMAD3 inh inconclusive | TGFb confirm inconclusive | HepG2 tox-2 inconclusive | TGFb CCL64 inh inconclusive | COP TGFb inh inactive
COCCNC(=O)NC1(C(F)(F)F)Oc2ccc(Cl)cc2O1 (stereo not given)	HT1080-NT tox inconclusive, HT1080 IDH1KD tx inconclusive
O=C(Nc1ccc(Cl)cc1)/C(=C/c1cccc(O)c1)c1nc2ccccc2s1	ATXN2 expr inh 8.91µM, TGFb SMAD3 inh 2.82µM, HT1080-NT tox 4.61µM, HT1080 IDH1KD tx 4.11µM (no result: ATXN viability) | TGFb confirm 8.2µM | HepG2 tox-2 13µM | TGFb CCL64 inh 4.11µM | COP TGFb inh inactive
CCCS(=O)(=O)NCc1c(C)ncc2c1CCN(C(=O)/C=C/c1cccc(Cl)c1)C2	none (no result: ATXN2 expr inh, HepG2 tox-1, TGFb SMAD3 inh, HT1080-NT tox, HT1080 IDH1KD tx)
N#C/C(=N\Nc1ccc(Cl)c(Cl)c1)C(=O)C1CC1	TGFb SMAD3 inh 7.1µM, HT1080-NT tox inconclusive, HT1080 IDH1KD tx 2.9µM (no result: ATXN viability) | TGFb confirm 2.3µM | HepG2 tox-2 6.5µM | TGFb CCL64 inh 6.5µM | COP TGFb inh inactive
COc1ccc(-c2nc3ccc(Br)cn3c2Cc2cccc(Cl)c2)cc1OC	ATXN viability inconclusive, TGFb SMAD3 inh 13µM, HT1080-NT tox inconclusive, HT1080 IDH1KD tx inconclusive | TGFb confirm 18µM | HepG2 tox-2 inconclusive | TGFb CCL64 inh inconclusive | COP TGFb inh inactive
Oc1c(N=Nc2nn[nH]n2)ccc2ccccc12	HepG2 tox-1 5.6µM, ATXN viability 22µM, TGFb SMAD3 inh 4.5µM, HT1080-NT tox inconclusive, HT1080 IDH1KD tx inconclusive | TGFb confirm 7.3µM | HepG2 tox-2 15µM | TGFb CCL64 inh 21µM | COP TGFb inh inconclusive
COc1cc(OC)c(OC)cc1/C=C/c1cc(C(F)(F)F)[nH]c(=O)n1	none
OC1(c2ccc3c(c2)CN(Cc2nccs2)CCO3)CCN(c2ccccc2F)CC1	none (no result: ATXN2 expr inh, HepG2 tox-1, TGFb SMAD3 inh, HT1080-NT tox, HT1080 IDH1KD tx)

Bioassay records from PubChem.
